Test results taken from PubChem BioAssay (Tox21).
Inconclusive results are not listed. Where a call stands in place of a potency, no number is given. Calls of active or inactive are those of the source. The call rests on the fitted dose curve.

Target: Beta-2 adrenergic receptor (Homo sapiens) (UniProt P07550)
Experiment: Adrenergic beta2 receptor (ADRB2) small molecule agonists, cell-based qHTS assay (AID 1963593)
Details: CHO-ADRB2 cells, cAMP HTRF, 30 min; series mostly up to 92.4 µM
Description: National Center for Advancing Translational Sciences [NCATS]
Division of Preclinical Innovation [DPI]
U.S. Environmental Protection Agency [EPA]
National Institutes of Environmental Health Sciences [NIEHS]
National Toxicology Program [NTP]
U.S. Food and Drug Administration [FDA]
Beta adrenergic receptors (Beta-ARs) belong to the G-protein coupled receptor (GPCR) superfamily, includes three subtypes - beta1, beta2, and beta3. Beta1-AR is the predominant receptor subtype expressed in the heart, and beta2-AR is expressed in the kidney, lung, blood vessel and in the heart, and beta3 is found in the adipocytes. Beta1 and 2 ARs couple to Gs protein and elevate cyclic adenosine mono phosphate (cAMP), which activates protein kinase A and leads to the downstream signaling responsible for the physiological actions. Beta-AR agonists or antagonists are the most prescribed therapeutic agents for heart failure and asthma, and these were one of the first target receptors for the rational drug design. Tox21 10K compound library was screened using the cAMP-Gs dynamic assay (Cisbio Bioassays, Shelton, CT) to identify agonists/antagonists of the Gs-coupled human adrenergic, beta2 receptor (ADRB2) in the CHO-ADRB2 cell line (Codex BioSolutions, Inc. Gaithersburg, MD), which stably over-expresses ADRB2. The principle of cAMP-Gs dynamic assay is based on HTRF technology, which facilitates the fluorescence resonance energy transfer (FRET) between donor Europium cryptate and acceptor d2-labeled cAMP. The cAMP generated within cells competes with the red acceptor, d2-labled cAMP, for binding to the monoclonal anti-cAMP-cryptate (Europium donor). An increase in intracellular cAMP leads to the disruption of FRET signal, and the signal is inversely proportional to the cAMP concentration. Isoproterenol HCl (Sigma-Aldrich, St. Louis, MO) was used as a positive control in the screening.
Tox21 Assay Protocol Summary:
CHO-ADRB2 cells were dispensed at 1,000/well in 4uL assay medium into white/solid 1536-well plates (Greiner Bio-One North America Inc., Monroe, NC) using a Multidrop Combi dispenser (ThermoFisher Scientific, Waltham, MA). The assay plates were incubated at 37C and 5% CO2 for an overnight (18-20hr). Then positive control and test compounds dissolved in DMSO were transferred to the assay plates at 23nL using a Pintool station (Wako, San Diego, CA). Following the compound and positive control transfer, 1uL stimulation mix containing 100uM IBMX and 25uM Ro-20-1724 was added to each well of the assay plates using BioRAPTR Flying Reagent Dispenser (FRD, Beckman Coulter, Brea, CA). The assay plates were incubated at room temperature for 0.5hr. Then 2.5ul each d2-labled cAMP and anti-cAMP-cryptate solutions were added separately to each well of the assay plates using an FRD and the assay plates were incubated at room temperature for 1hr.
Potency means the concentration at half of the fitted maximal effect.

Sequence of Beta-2 adrenergic receptor (Homo sapiens) (P07550 whole entry, looked up): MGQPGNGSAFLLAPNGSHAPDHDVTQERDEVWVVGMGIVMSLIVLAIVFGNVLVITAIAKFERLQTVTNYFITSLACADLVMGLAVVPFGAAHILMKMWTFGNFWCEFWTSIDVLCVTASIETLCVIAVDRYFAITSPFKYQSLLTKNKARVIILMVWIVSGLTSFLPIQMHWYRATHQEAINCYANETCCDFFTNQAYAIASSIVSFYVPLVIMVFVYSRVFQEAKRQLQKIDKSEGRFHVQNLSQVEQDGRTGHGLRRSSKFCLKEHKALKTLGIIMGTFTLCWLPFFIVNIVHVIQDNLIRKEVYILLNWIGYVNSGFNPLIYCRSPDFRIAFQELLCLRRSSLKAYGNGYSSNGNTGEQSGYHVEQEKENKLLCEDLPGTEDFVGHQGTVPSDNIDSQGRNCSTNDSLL

`C=C(C)C(=O)OCCCCOC(=O)C(=C)C` was tested. Which Potency did it give?
The Potency was “inactive”.

For `CCOP(=S)(Oc1ccc([N+](=O)[O-])cc1)c1ccccc1` (stereo not given), which Potency is on record?
Its Potency is “inactive”.

For `CNC(=O)O/N=C(\C)SC`, which Potency is on record?
Its Potency is “inactive”.

`CCc1nn(C)c(C(=O)NCc2ccc(C(C)(C)C)cc2)c1Cl` was tested. Which Potency did it give?
The Potency was “inactive”.

`COP(=S)(OC)Oc1cc(Cl)c(I)cc1Cl` was tested. Which Potency did it give?
The Potency was “inactive”.

Which Potency does the source give for `S=C=NCCc1ccccc1` here?
The Potency was “inactive”.

For `O=C(CBr)Nc1ccc(Cl)cc1C(=O)c1ccccc1F`, which Potency is on record?
The Potency was “inactive”.

How did the Potency turn out when `O=[N+]([O-])c1ccc(Oc2ccc(C(F)(F)F)cc2[N+](=O)[O-])cc1` was run?
Its Potency is “inactive”.

How did the Potency turn out when `CCOP(=S)(OCC)SCSCC` was run?
The Potency was “inactive”.

How did the Potency turn out when `Fc1ccc(Oc2ccnc3cc(Cl)cc(Cl)c23)cc1` was run?
The Potency was “inactive”.

How did the Potency turn out when `OC(c1ccc(F)cc1)(c1cncnc1)c1ccccc1Cl` (stereo not given) was run?
Its Potency is “inactive”.

With `ClC(Cl)C(Cl)Cl` as the compound, how does the Potency read?
Its Potency is “inactive”.

How did the Potency turn out when `C=C(C)[C@H]1CN[C@H](C(=O)O)[C@H]1CC(=O)O` was run?
Its Potency is “inactive”.

How did the Potency turn out when `O=C(NC(=O)c1c(F)cccc1F)Nc1cc(Cl)c(F)c(Cl)c1F` was run?
Its Potency is “inactive”.

With `CNC(=O)Oc1ccccc1C(C)C` as the compound, how does the Potency read?
The Potency was “inactive”.

`CN1CCC(O)(c2ccc(F)cc2)C(C(=O)c2ccc(F)cc2)C1` (stereo not given) was tested. Which Potency did it give?
Its Potency is “inactive”.

With `CCOP(=S)(OCC)Oc1ccc(Cl)cc1Cl` as the compound, how does the Potency read?
The Potency was “inactive”.

For `CCCN(CCC)c1c([N+](=O)[O-])cc(S(C)(=O)=O)cc1[N+](=O)[O-]`, which Potency is on record?
Its Potency is “inactive”.

`CN1C(=O)C(O)N=C(c2ccccc2)c2cc(Cl)ccc21` (stereo not given) was tested. Which Potency did it give?
Its Potency is 31.7 µM (active).

How did the Potency turn out when `CCN[C@@H](C)Cc1ccccc1` was run?
Its Potency is “inactive”.

How did the Potency turn out when `Clc1ccc(C(Cl)(Cl)Cl)cc1Cl` was run?
Its Potency is “inactive”.

With `C[C@H](CN1CCOCC1)C(C(=O)N1CCCC1)(c1ccccc1)c1ccccc1` as the compound, how does the Potency read?
Its Potency is “inactive”.

Which Potency does the source give for `CCCCn1cc[n+](C)c1.[Cl][Fe-]([Cl])([Cl])[Cl]` here?
The Potency was “inactive”.

`CCCSP(=S)(OCC)Oc1ccc(Cl)cc1Cl` (stereo not given) was tested. Which Potency did it give?
Its Potency is “inactive”.

For `NC(=O)C(Cl)Cl`, which Potency is on record?
Its Potency is “inactive”.

How did the Potency turn out when `CC(=O)[O-].CC(=O)[O-].[Co+2]` was run?
The Potency was “inactive”.

For `CCSCc1ccccc1OC(=O)NC`, which Potency is on record?
The Potency was “inactive”.

With `CCCCP(CCCC)CCCC` as the compound, how does the Potency read?
The Potency was “inactive”.

For `CCCN(CCCl)c1c([N+](=O)[O-])cc(C(F)(F)F)cc1[N+](=O)[O-]`, which Potency is on record?
The Potency was “inactive”.

With `NC1CCC(CC2CCC(N)CC2)CC1` (stereo not given) as the compound, how does the Potency read?
The Potency was “inactive”.

How did the Potency turn out when `O=c1[nH]oc2c1CCNC2` was run?
The Potency was “inactive”.

With `CC(C)COP(=O)(OCC(C)C)OCC(C)C` as the compound, how does the Potency read?
The Potency was “inactive”.

`Cc1cc(C(C)(C)c2cc(C)c(O)c(C)c2)cc(C)c1O` was tested. Which Potency did it give?
Its Potency is “inactive”.

How did the Potency turn out when `ClSC(Cl)(Cl)Cl` was run?
Its Potency is “inactive”.

How did the Potency turn out when `CCOP(=S)(OCC)SCSP(=S)(OCC)OCC` was run?
The Potency was “inactive”.

How did the Potency turn out when `Cc1ncsc1CCCl` was run?
Its Potency is “inactive”.

With `CC(C)(C)c1ccc(O)cc1` as the compound, how does the Potency read?
Its Potency is “inactive”.

For `CN(C)c1ccc(N=Nc2ccccc2)cc1`, which Potency is on record?
Its Potency is “inactive”.

How did the Potency turn out when `COc1ccc(CN2CCNCC2)c(OC)c1OC` was run?
Its Potency is “inactive”.

How did the Potency turn out when `CC(Cl)(Cl)[N+](=O)[O-]` was run?
The Potency was “inactive”.
